# Assay results published in PubChem BioAssay (EPA / NIEHS).
# Inconclusive results are not listed. Some structures have more than one record in an assay (separate samples or runs), and their calls can disagree. Active and inactive are the calls of the source. Rule for the calls: active = hit-call score of the fitted dose curve at least 0.9, where 1 is the maximum; inconclusive = response in the unintended direction; inactive = score below 0.9.
# Key:
# [1] = TOX21_p53_BLA_p4_viability: Viability Assessment in the Tox21 HCT-116 p53 Agonism Beta-lactamase Assay, Phase 4 (AID 2283597);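 note: hits lower the luminescence signal meaning cytotoxicity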
# In short: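 Following a 16 h exposure at 37C, the treated HCT116 wells were first read for the FRET ratio. They were then lysed with CellTiter-Glo, and ATP luminescence was recorded after 30 min at room temperature.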
# [2] = biological target: Cellular tumor antigen p53 (Homo sapiens) (UniProt P04637); experiment: TOX21_p53_BLA_p5_ratio: Tox21 HCT-116 p53 Agonism Beta-lactamase Assay, Ratio, Phase 5 (AID 2283599)
# Cellular tumor antigen p53 (Homo sapiens), sequence (P04637 whole entry, looked up): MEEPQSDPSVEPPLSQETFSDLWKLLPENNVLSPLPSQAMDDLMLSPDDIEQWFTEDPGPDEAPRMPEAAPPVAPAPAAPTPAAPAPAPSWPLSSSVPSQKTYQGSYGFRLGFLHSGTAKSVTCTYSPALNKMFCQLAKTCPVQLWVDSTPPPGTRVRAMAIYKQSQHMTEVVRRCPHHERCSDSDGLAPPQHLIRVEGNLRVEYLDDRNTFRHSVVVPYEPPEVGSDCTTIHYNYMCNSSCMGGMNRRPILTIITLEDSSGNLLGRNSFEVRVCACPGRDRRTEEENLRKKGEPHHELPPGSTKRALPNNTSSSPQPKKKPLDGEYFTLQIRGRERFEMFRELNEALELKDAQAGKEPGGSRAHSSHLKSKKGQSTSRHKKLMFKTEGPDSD
# In short: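 HCT-116 cells carrying a p53-inducible beta-lactamase reporter were seeded at 4000 cells/well and dosed after 5 h with compound in DMSO (217-fold dilution). After 16 h at 37C, CCF4-AM substrate was added for 2 h, and the 460/530 nm emission ratio was scored as gain-of-signal versus DMSO.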
# [3] = TOX21_p53_BLA_p5_viability: Viability Assessment in the Tox21 HCT-116 p53 Agonism Beta-lactamase Assay, Phase 5 (AID 2283600)
# In short: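 After the 460/530 nm beta-lactamase measurement, the wells received an ATP-detection luciferase reagent; signal was read 30 min later at RT. Compound treatment lasted 16 h on cells pre-incubated 5 h post-seeding.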
# [4] = biological target: Cellular tumor antigen p53 (Homo sapiens) (UniProt P04637); experiment: TOX21_p53_BLA_p4_ratio: Tox21 HCT-116 p53 Agonism Beta-lactamase Assay, Ratio, Phase 4 (AID 2283601)
# In short: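 HCT116 cells carrying an inducible beta-lactamase reporter were plated at 4000 cells/well, rested 5 h, then exposed to compounds in DMSO (217-fold dilution) for 16 h at 37C. CCF4-AM substrate was loaded 2 h at room temperature; 460/530 nm emission ratio scored gain-of-signal versus DMSO.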
# [5] = Tanguay_ZF_120hpf_MORT_legacy: (Legacy) Oregon State University Tanguay Lab 120 Hour Post-fertilization zebrafish Assay for Mortality (AID 2283633);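 for AC50: fitted as increase in binary mortality versus DMSO negative control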
# In short: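 Static waterborne exposure from 6 to 120 hpf at 28C of single dechorionated wild-type (5D) embryos per well, 0.64% DMSO final. Death recorded present/absent by brightfield at 24 and 120 hpf.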
# [6] = Tanguay_ZF_120hpf_YSE_legacy: (Legacy) Oregon State University Tanguay Lab 120 Hour Post-fertilization zebrafish Assay for Yolk Sac Edema (AID 2283634);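 for AC50: actives raise the incidence of yolk sac edema above the DMSO baseline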
# In short: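 Presence or absence of yolk sac edema was recorded at 120 hpf in surviving larvae. These were wild-type Tropical 5D embryos, chorion removed at 4 hpf, held in static exposure at 28C from 6 hpf with 0.64% DMSO vehicle.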
# [7] = Tanguay_ZF_120hpf_EYE_legacy: (Legacy) Oregon State University Tanguay Lab 120 Hour Post-fertilization zebrafish Assay for Eye Malformation (AID 2283636);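 note: binary presence or absence of eye malformation scored by brightfield in 120 hpf larvae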
# In short: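 Dechorionated wild-type Tropical 5D zebrafish embryos were exposed statically from 6 hpf, one per well, to 120 hpf at 28C in sealed, foil-covered plates with 0.64% DMSO. Eye malformation was scored present/absent by brightfield microscopy against DMSO controls.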
# [8] = Tanguay_ZF_120hpf_SNOU_legacy: (Legacy) Oregon State University Tanguay Lab 120 Hour Post-fertilization zebrafish Assay for Snout Malformation (AID 2283637)
# In short: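 Tropical 5D wild-type zebrafish embryos, dechorionated with pronase at 4 hpf, were exposed singly from 6 hpf to 120 hpf statically at 28C in 0.64% DMSO. Snout malformation was scored present/absent by brightfield microscopy, fitted against DMSO.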
# [9] = Tanguay_ZF_120hpf_JAW_legacy: (Legacy) Oregon State University Tanguay Lab 120 Hour Post-fertilization zebrafish Assay for Jaw Malformation (AID 2283638);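 for AC50: active means more embryos with jaw malformation than DMSO controls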
# In short: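 Binary jaw-malformation call at 120 hpf by brightfield microscopy. Embryos (Tropical 5D strain, chorion removed at 4 hpf) were dosed statically at 6 hpf, one per well, at 28C with 0.64% DMSO. Embryos that died were not scored.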
# [10] = Tanguay_ZF_120hpf_AXIS_legacy: (Legacy) Oregon State University Tanguay Lab 120 Hour Post-fertilization zebrafish Assay for Body Axis Malformation (AID 2283635);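 for AC50: potency for an increased fraction of larvae scored with body axis malformation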
# In short: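 Binary scoring of axis defects at 120 hpf under brightfield, fitted positive versus DMSO. Tropical 5D embryos, chorion removed by pronase at 4 hpf, were singly exposed in sealed, dark plates at 28C from 6 hpf; DMSO 0.64% final.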
structure (smiles),measurement,setting,value
CC(C)(C)c1cccc(C(C)(C)C)c1O,outcome,[1],inactive
same,outcome,[2],inactive
same,outcome,[3],inactive
same,outcome,[4],inactive
same,outcome,[5],inactive
same,outcome,[6],inactive
same,outcome,[7],inactive
same,outcome,[8],inactive
same,outcome,[9],inactive
CCCOc1sc(C(=O)N2CCC(c3cc(CN)ccc3F)CC2)c(C)c1Br,AC50,[1],31.7 µM (active)
same,AC50,[2],80.7 µM (active)
same,AC50,[3],80.1 µM (active)
same,AC50,[4],72.2 µM (active)
same,outcome,[5],inactive
same,outcome,[6],inactive
same,outcome,[10],inactive
same,outcome,[7],inactive
same,outcome,[9],inactive
Oc1cc2ccccc2c2ccccc12,AC50,[1],12.2 µM (active)
same,AC50,[2],11.6 µM (active)
same,AC50,[3],13.3 µM (active)
same,AC50,[4],20.4 µM (active)
same,AC50,[5],14 µM (active)
same,AC50,[6],38.3 µM (active)
same,AC50,[10],10.4 µM (active)
same,AC50,[7],40000 nM (active)
same,AC50,[8],14300 nM (active)
same,AC50,[9],9.87 µM (active)
CCCCCCCCCCCCN1CCCC1=O,outcome,[1],inactive
same,AC50,[2],63.2 µM (active)
same,AC50,[3],45.3 µM (active)
same,outcome,[4],inactive
same,AC50,[5],27.6 µM (active)
same,AC50,[6],47.3 µM (active)
same,outcome,[10],inactive
same,outcome,[7],inactive
same,outcome,[8],inactive
same,AC50,[9],46.6 µM (active)
CN(C)C=O,outcome,[1],inactive
same,outcome,[2],inactive
same,outcome,[4],inactive
same,outcome,[5],inactive
same,outcome,[6],inactive
same,outcome,[10],inactive
same,outcome,[8],inactive
same,outcome,[9],inactive
C#C[C@]1(O)CC[C@H]2[C@@H]3CCC4=CC(=O)CC[C@@H]4[C@H]3CC[C@@]21C,outcome,[5],inactive
same,outcome,[6],inactive
same,outcome,[10],inactive
same,outcome,[7],inactive
same,outcome,[8],inactive
same,outcome,[9],inactive
OC1CCC(C2CCCCC2)CC1 (stereo not drawn),outcome,[2],inactive
same,outcome,[3],inactive
same,outcome,[4],inactive
same,outcome,[5],inactive
same,outcome,[6],inactive
same,outcome,[10],inactive
same,outcome,[7],inactive
same,outcome,[8],inactive
same,outcome,[9],inactive
c1ccc2c(c1)ccc1ccccc12,outcome,[1],inactive
same,outcome,[4],inactive
same,outcome,[5],inactive
same,outcome,[6],inactive
same,outcome,[10],inactive
same,outcome,[7],inactive
same,outcome,[8],inactive
same,outcome,[9],inactive
NC(=O)N(O)[C@@H]1C=C[C@H](Oc2cccc(Oc3ccc(F)cc3)c2)C1,AC50,[1],84.2 µM (active)
same,outcome,[2],inactive
same,AC50,[4],74.5 µM (active)
same,outcome,[5],inactive
same,outcome,[6],inactive
same,outcome,[10],inactive
same,outcome,[7],inactive
same,outcome,[8],inactive
same,outcome,[9],inactive
CCCCCCC(=O)O,outcome,[1],inactive
same,outcome,[3],inactive
same,outcome,[4],inactive
same,outcome,[5],inactive
same,outcome,[6],inactive
same,outcome,[10],inactive
same,outcome,[8],inactive
same,outcome,[9],inactive
CC(=O)CC(C)(C)O,outcome,[2],inactive
same,outcome,[4],inactive
same,outcome,[5],inactive
same,outcome,[6],inactive
same,outcome,[10],inactive
same,outcome,[8],inactive
same,outcome,[9],inactive
CCCCCCCCCCCCc1ccccc1S(=O)(=O)O,outcome,[5],inactive
same,outcome,[6],inactive
same,outcome,[10],inactive
same,outcome,[7],inactive
same,outcome,[8],inactive
O=C(O)c1ccccc1C(c1ccc(O)cc1)c1ccc(O)cc1,outcome,[5],inactive
same,outcome,[6],inactive
same,outcome,[10],inactive
same,outcome,[7],inactive
same,outcome,[8],inactive
same,outcome,[9],inactive
C=C(C)C(=O)OCCC(F)(F)C(F)(F)C(F)(F)C(F)(F)C(F)(F)C(F)(F)F,outcome,[1],inactive
same,outcome,[2],inactive
same,outcome,[4],inactive
same,outcome,[5],inactive
same,outcome,[6],inactive
same,outcome,[10],inactive
same,outcome,[7],inactive
same,outcome,[8],inactive
C[C@@H]1C[C@H]2[C@@H]3CCC4=CC(=O)C=C[C@]4(C)[C@@]3(F)[C@@H](O)C[C@]2(C)[C@@]1(O)C(=O)COP(=O)(O)O,outcome,[1],inactive
same,outcome,[2],inactive
same,outcome,[3],inactive
same,outcome,[5],inactive
same,outcome,[6],inactive
same,outcome,[10],inactive
same,outcome,[7],inactive
same,outcome,[8],inactive
same,outcome,[9],inactive
CC[C@H](C)[C@@H](C(=O)O)n1sc2ccccc2c1=O,outcome,[1],inactive
same,outcome,[2],inactive
same,outcome,[5],inactive
same,outcome,[6],inactive
same,outcome,[10],inactive
same,outcome,[7],inactive
same,outcome,[8],inactive
same,outcome,[9],inactive
CN1CCC[C@H]1c1cccnc1,outcome,[5],inactive
same,outcome,[6],inactive
same,outcome,[10],inactive
same,outcome,[7],inactive
same,outcome,[8],inactive
same,outcome,[9],inactive
ClC1=C(Cl)C(Cl)(Cl)C(Cl)=C1Cl,outcome,[1],inactive
same,outcome,[2],inactive
same,outcome,[3],inactive
same,outcome,[4],inactive
same,outcome,[6],inactive
same,outcome,[10],inactive
same,outcome,[7],inactive
same,outcome,[8],inactive
same,outcome,[9],inactive
CCCCCCCCCCCCCCCS(=O)(=O)Oc1ccccc1,outcome,[1],inactive
same,outcome,[2],inactive
same,outcome,[4],inactive
same,outcome,[5],inactive
same,outcome,[6],inactive
same,outcome,[10],inactive
same,outcome,[8],inactive
same,outcome,[9],inactive
CCC(=C(c1ccc(O)cc1)c1ccc(OCCN(C)C)cc1)c1ccccc1,outcome,[5],inactive
same,outcome,[6],inactive
same,outcome,[10],inactive
same,outcome,[7],inactive
same,outcome,[8],inactive
same,outcome,[9],inactive
CC(O)C(=O)O (stereo not drawn),outcome,[2],inactive
same,outcome,[4],inactive
N#C[C@@H]1CC(F)(F)CN1C(=O)CNC1CC2CCC(C1)N2c1ncccn1 (stereo partly drawn),outcome,[1],inactive
same,outcome,[3],inactive
same,outcome,[4],inactive
same,outcome,[5],inactive
same,outcome,[6],inactive
same,outcome,[10],inactive
same,outcome,[7],inactive
same,outcome,[8],inactive
same,outcome,[9],inactive
OCCC(F)(F)C(F)(F)C(F)(F)C(F)(F)C(F)(F)C(F)(F)F,outcome,[2],inactive
same,outcome,[3],inactive
same,outcome,[4],inactive
same,outcome,[5],inactive
same,outcome,[6],inactive
same,outcome,[9],inactive
O=C1OC2(c3ccccc31)c1cc(Br)c(O)c(Br)c1Oc1c2cc(Br)c(O)c1Br,outcome,[1],inactive
same,outcome,[3],inactive
OCCC(F)(F)C(F)(F)C(F)(F)C(F)(F)C(F)(F)C(F)(F)C(F)(F)C(F)(F)F,outcome,[2],inactive
same,outcome,[3],inactive
same,outcome,[4],inactive
same,outcome,[5],inactive
same,outcome,[10],inactive
same,outcome,[8],inactive
CC(C)CCCCCCOC(=O)CCCCC(=O)OCCCCCCC(C)C,outcome,[1],inactive
same,outcome,[4],inactive
same,outcome,[5],inactive
same,outcome,[6],inactive
same,outcome,[7],inactive
same,outcome,[8],inactive
same,outcome,[9],inactive
CCCCC(CC)COC(=O)CCCCC(=O)OCc1ccccc1 (stereo not drawn),outcome,[3],inactive
same,outcome,[4],inactive
same,outcome,[5],inactive
same,outcome,[6],inactive
same,outcome,[10],inactive
same,outcome,[7],inactive
same,outcome,[8],inactive
same,outcome,[9],inactive
CC(C)(C)c1cc(C(C)(C)C)c(O)c(C(C)(C)C)c1,outcome,[1],inactive
same,outcome,[2],inactive
same,outcome,[3],inactive
same,outcome,[5],inactive
same,outcome,[6],inactive
same,outcome,[10],inactive
same,outcome,[7],inactive
same,outcome,[8],inactive
same,outcome,[9],inactive
OC1CCCCC1,outcome,[1],inactive
same,outcome,[2],inactive
same,outcome,[3],inactive
same,outcome,[5],inactive
same,outcome,[6],inactive
same,outcome,[10],inactive
same,outcome,[7],inactive
same,outcome,[8],inactive
same,outcome,[9],inactive
CCCCCCCCOC(=O)CCCCCCCCC(=O)OCCCCCCCC,outcome,[1],inactive
same,outcome,[2],inactive
same,outcome,[5],inactive
same,outcome,[6],inactive
same,outcome,[10],inactive
same,outcome,[7],inactive
same,outcome,[8],inactive
same,outcome,[9],inactive
CC1=C(/C=C/C(C)=C/C=C/C(C)=C/C(=O)O)C(C)(C)CCC1,AC50,[2],86.9 µM (active)
same,outcome,[2],inactive
same,outcome,[3],inactive
same,outcome,[4],inactive
same,AC50,[5],1.54 µM (active)
same,AC50,[6],0.214 µM (active)
same,AC50,[7],99.9 nM (active)
same,AC50,[8],183 nM (active)
same,AC50,[9],0.144 µM (active)
CCCCC(CC)COC(=O)CCCCC(=O)OCC(CC)CCCC (stereo not drawn),outcome,[2],inactive
same,outcome,[3],inactive
same,outcome,[4],inactive
same,outcome,[5],inactive
same,outcome,[6],inactive
same,outcome,[10],inactive
same,outcome,[7],inactive
same,outcome,[8],inactive
same,outcome,[9],inactive
CCC(C)(C)C1CCC(O)CC1 (stereo not drawn),outcome,[2],inactive
same,outcome,[3],inactive
same,outcome,[4],inactive
same,outcome,[5],inactive
same,outcome,[6],inactive
same,outcome,[10],inactive
same,outcome,[7],inactive
same,outcome,[8],inactive
same,outcome,[9],inactive
COCC(C)OCC(C)O (stereo not drawn),outcome,[5],inactive
same,outcome,[7],inactive
same,outcome,[8],inactive
same,outcome,[9],inactive
CCc1nn(C2CCCCC2)c2cc(C3(C#N)CCC(C(=O)O)CC3)ccc12 (stereo not drawn),outcome,[1],inactive
same,outcome,[2],inactive
same,outcome,[3],inactive
same,AC50,[4],75.2 µM (active)
same,AC50,[6],0.324 µM (active)
same,AC50,[10],0.384 µM (active)
same,AC50,[7],377 nM (active)
same,AC50,[8],344 nM (active)
same,AC50,[9],0.332 µM (active)
CCOC(=O)CC(O)(CC(=O)OCC)C(=O)OCC,outcome,[4],inactive
same,outcome,[5],inactive
same,outcome,[6],inactive
same,outcome,[10],inactive
same,outcome,[7],inactive
same,outcome,[8],inactive
same,outcome,[9],inactive
CCCCOCCO,outcome,[2],inactive
same,outcome,[3],inactive
same,outcome,[5],inactive
same,outcome,[10],inactive
same,outcome,[7],inactive
same,outcome,[8],inactive
same,outcome,[9],inactive
